# Experimental data published in PubChem BioAssay AID504834 (National Center for Advancing Translational Sciences (NCATS), 2011).
# The whole screen tested about 320,000 compounds, of which about 22,000 (6.9%) were called active. About 27% were inconclusive and are not listed. The call rests on the fitted dose curve; in most records, active means well fitted inhibition curve with a large enough effect; inconclusive means small, poorly fitted or top-dose-only effect, or another doubt; inactive means no such curve, though single readings can be large or run the other way. What follows is part of a selection rich in actives, with near analogues and random picks from the rest. A call without a number means that no potency is given here.
# Test: Primary qHTS for delayed death inhibitors of the malarial parasite plastid, 96 hour incubation
# Conditions: P. falciparum luciferase reporter growth; series mostly up to 28.7 µM
# Summary of the method: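 Two-generation exposure (96 h) targets delayed-death phenotype. Reporter parasites carrying integrated firefly luciferase, in red cells at 2% hematocrit and 0.05% parasitemia final, kept at 37 C, 5% CO2; luminescence loss indicates inhibition.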
# Potency means the concentration at half of the fitted maximal effect.
row,SMILES,Potency
1,CC(=O)c1c(C)oc2ccc(NS(=O)(=O)c3ccc(C(=O)O)cc3)cc12,inactive
2,CC(C)c1csc(CN2CCC(CO)(Cc3ccccc3)CC2)n1,inactive
3,CCCc1cc(=O)[nH]c(SCC(=O)Nc2sc3c(c2C#N)CCCC3)n1,inactive
4,O=C(NCc1ccc(F)cc1)C1CCN(C(=O)Nc2ccc(F)cc2)CC1,inactive
5,c1ccc(CSCCc2ccncc2)cc1,inactive
6,Cc1ccc(S(=O)(=O)NC(=O)Nc2nc(-c3ccc(F)c(F)c3)cs2)cc1,inactive
7,CCOc1cc(/C=N/NC(=O)c2ccc(CSc3nncn3C)cc2)ccc1OCC(=O)N1CCOCC1,11.7 µM (active)
8,COc1cc(CN2CCCC(C(=O)c3ccc(SC)cc3)C2)cc(Cl)c1O (stereo not drawn),inactive
9,O=S(=O)(NCc1cccnc1)c1ccc(Cl)nc1,inactive
10,Cc1no[n+]([O-])c1COc1ccccc1/C=C1\NC(=S)NC1=O,10.4 µM (active)
11,CCOc1cc(N2CCOCC2)c(OCC)cc1NC(=O)COc1cccc2cccnc12,9.28 µM (active)
12,CCN(CC)CCOC(=O)c1cc2cc(COC)ccc2o1,inactive
13,Cn1c(Nc2cccc(Cl)c2)nc2ccccc21,inactive
14,N/C(=N\OC(=O)/C=C/c1ccccc1)c1ccc(Br)cc1,inactive
15,O=C1N[C@@H](Cc2ccccc2)C(=O)N2[C@H]1C[C@]1(Br)c3ccccc3N(S(=O)(=O)c3ccccc3)[C@H]21,inactive
16,COC(=O)c1c(C)oc(C)c1S(=O)(=O)NCc1ccc(Cl)cc1,inactive
17,COc1ccc(C(=O)NC2CCN(C(=S)NCCc3ccccc3)CC2)cc1,inactive
18,c1ccc2c(c1)CCc1snnc1-2,inactive
19,COc1ccc(/C=C/c2nnc(NC(=O)C(C)C)s2)cc1,inactive
20,CC1CN(C(=O)CCC(=O)NCCCN2CCC(Cc3ccccc3)CC2)c2cc(Cl)ccc2O1 (stereo not drawn),inactive
21,COC(=O)/C(NC(C)=O)=C(\C)c1ccc(Cl)cc1,inactive
22,CCOC(=O)c1c(C)[nH]c2c1-c1ccccc1C(=O)C2=O,1.47 µM (active)
23,O=C(COC(=O)Cn1cnc2ccccc2c1=O)NCc1ccccc1Cl,inactive

row,SMILES,Potency
1,COc1ccc2cc(C(=O)NCC3CCCO3)[nH]c2c1 (stereo not drawn),inactive
2,CCS(=O)(=O)N1Cc2ccccc2CC1C(=O)Nc1ccc(OC)cc1OC (stereo not drawn),inactive
3,CCCc1ccc(-c2csc(NC(=O)Cc3cccs3)n2)cc1,11.7 µM (active)
4,O=C(Nc1ccc(N2CCCC2=O)cc1)c1cncc(Br)c1,inactive
5,CS(=O)(=O)N1CCc2nc(-c3ccccc3)sc2C1,inactive
6,Cn1c(SCC(=O)NC2CCCCC2)nnc1-c1ccc(N)cc1,inactive
7,COc1cccc(CNC(=O)C(=O)NCCC2CCCCN2S(=O)(=O)c2ccc(C)cc2)c1 (stereo not drawn),10.4 µM (active)
8,Cc1nc2nc(C)c(CCC(=O)N3CCC4(CC3)OCCO4)c(C)n2n1,11.7 µM (active)
9,COc1ccc(NS(=O)(=O)c2ccc(F)cc2F)cn1,inactive
10,COc1ccccc1C(=O)NC(CCSC)C(=O)NNC(=O)c1ccccc1C (stereo not drawn),inactive
11,COC(=O)c1ccccc1NC(=O)CSc1nc2c(c(=O)[nH]1)CCC2,inactive
12,CC(C)OC(=O)CN1C(=O)c2ccccc2C1=O,7.38 µM (active)
13,COc1ccccc1NC1=NC(c2ccc(Cl)cc2)N=C(N)N1 (stereo not drawn),0.928 µM (active)
14,O=C1OC(/C=C/c2ccccc2)=NC/1=C/c1ccco1,inactive
15,O=C(NNS(=O)(=O)c1ccccc1C(F)(F)F)c1cc2ncc(C(F)(F)F)cc2s1,inactive
16,COc1ccc(C(=O)Nc2ccc(S(=O)(=O)Nc3onc(C)c3C)cc2)cc1OC,inactive
17,COc1ccccc1-c1cnn2c(N3CCOCC3)cc(C)nc12,inactive
18,CCOc1ccc(OCC(=O)OC(C)C(=O)NC2CCCCC2C)cc1 (stereo not drawn),inactive
19,COc1ccc(CCNC(=O)COC(=O)Cc2cccc(F)c2)cc1,inactive
20,Cc1c(NC(=O)c2c([N+](=O)[O-])cnn2C)c(=O)n(-c2ccccc2)n1C,inactive
21,CC(=O)Nc1nc2c(s1)C(=O)NCC(C)(C)C2,inactive
22,COC(=O)[C@H](CC(C)C)NC(=O)N1CCCCC1C (stereo partly drawn),inactive
23,CCc1ccc(S(=O)(=O)Nc2cc3c(cc2N2CCCCC2)n(C)c(=O)c(=O)n3C)cc1,inactive

row,SMILES,Potency
1,Cc1ccc(NC(=S)NC2CCCC2)cc1,inactive
2,O=C(CCS(=O)(=O)c1ccc2c(c1)NC(=O)CS2)NCc1ccccc1Cl,inactive
3,COCCCn1c(SCC(=O)Nc2ccccc2)nnc1-c1ccncc1,inactive
4,CCCCN1C(=O)/C(=C/C=C2/C=Cc3ccccc3N2CC)SC1=S,0.117 µM (active)
5,CCCCn1c(N)c(N(CC(C)C)C(=O)c2ccc(-n3c(C)ccc3C)cc2)c(=O)[nH]c1=O,inactive
6,COc1ccc(/C=C/C(=O)c2ccc(OC)cc2O)cc1,inactive
7,C#CCOc1ccc(/C=C2/C(=O)ON=C2C)cc1OCC,inactive
8,CCOc1ccccc1NS(=O)(=O)c1cc2c3c(c1)C(C)C(=O)N3CCC2 (stereo not drawn),inactive
9,CC(C)(C)n1nnnc1C(c1ccccc1F)N1CCN(C(=O)c2ccco2)CC1 (stereo not drawn),inactive
10,CC1CN(C(=S)Nc2ccccc2F)CC(C)O1 (stereo not drawn),inactive
11,COC(=O)CN1C(=O)C(C)(C)Oc2ccc(C(=O)Nc3cccc(OC)c3)cc21,inactive
12,COc1cccc(CNC(=O)Cn2c(=O)oc3cc(S(=O)(=O)N4CCCCC4)ccc32)c1,inactive
13,O=C(CCc1ccc(S(=O)(=O)N2CCOCC2)cc1)NN=C1CCCCCCC1,inactive
14,COc1ccc(NC(=O)CSc2ccc(-c3ccco3)nn2)c(OC)c1,14.7 µM (active)
15,O=C(CCc1ccccc1)Nc1cccc(-c2nnc(-c3ccco3)o2)c1,inactive
16,CCN(CC)CCCNC(=O)c1c(O)c2cc(F)cc3c2n(c1=O)C(C)CC3 (stereo not drawn),inactive
17,Cc1sc(NC(=O)C2=COCCO2)c(C#N)c1C,inactive
18,O=C(O)c1ccc(-n2nc(-c3ccccc3)c3ccccc3c2=O)cc1,inactive
19,Cc1ccc(F)cc1S(=O)(=O)Nc1cccc(C(=O)N2CCCC(C(N)=O)C2)c1 (stereo not drawn),inactive
20,CC(C)NC(=O)N1CCN(c2ccncc2S(=O)(=O)N2CCCCC2)CC1,inactive
21,COc1ccc(Cl)cc1NC(=O)CNc1ccccc1F,inactive
22,CC(C)(CNC(=O)Cc1ccc(Cl)cc1Cl)N1CCOCC1,inactive
